Assay [1] can be described thus: Cell Viability - HUV-EC-C (AID 542).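 Further: cells exposed to compound for 40 hours; on the % scale 0 is the no-effect control and ±100 the full control effect; nearly all actives have a fitted effect of over 35% in size.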 A digest of the protocol:
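CellTiter-Glo luminescence measured ATP loss in HUV-EC-C cells (1000/well) after 40 hr compound exposure at 37 °C, in complete culture medium. Concentration-response data were Hill-fitted to give AC50.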

Assay [2] in a line: Cell Viability - H-4-II-E (AID 543).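 Further: cells exposed to compound for 40 hours; nearly all actives have a fitted effect of over 35% in size.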 Further: potency means the concentration at half of the fitted maximal effect. The method in brief:
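CellTiter-Glo luminescence (intracellular ATP) measured after 40 h compound exposure at 37 °C in H-4-II-E rat hepatoma cells seeded at 1500/well. Values are AC50s fitted with the standard Hill equation.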

A short description of assay [3]: Cellular Toxicity (caspase-3) BJ (AID 658).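 Further: 0% = DMSO basal and 100% = 10 µM staurosporine.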 The method in brief:
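Caspase-Glo 3/7 luminescence, read 1 hr after reagent at room temperature, in normal BJ fibroblasts exposed 16 hours at 37 °C. AC50 values from Hill-equation concentration-response, scaled between DMSO basal and 10 uM staurosporine as 100%.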

The nature of assay [4]: Cellular Toxicity (caspase-3) Mesangial (AID 660).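 Further: combined caspase 3 and 7 activity read by Caspase-Glo luminescence; cells exposed to compound for 16 h before the caspase read.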 Further: potency means the concentration at half of the fitted maximal effect. As to conditions: Potency: caspase-3 activation. A digest of the protocol: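 Caspase 3/7 activation measured by Caspase-Glo 3/7 luminescence (20 min, room temperature) following 16 h exposure of mesangial cells (1000/well); AC50 from Hill-equation fit, normalized to DMSO and 100 uM tamoxifen.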
The nature of assay [5]: Cellular Toxicity (caspase-3) Hek293 (AID 664).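 Further: cells exposed to compound for 16 h at 37 °C before readout.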 Particulars: HEK293 caspase-3 activation, DMSO = 0%, 100 µM tamoxifen = 100%; at 92.2 µM (top of the series). A digest of the protocol:
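Concentration-response qHTS: caspase 3/7 activation measured by luminescent aminoluciferin substrate cleavage after 16 h compound exposure of Hek 293 cells. AC50 from Hill equation, with DMSO as basal and 100 uM tamoxifen as 100%.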

The nature of assay [6]: Cell Viability - LYMP1-003 - Assay at 40 hr (AID 964). Further: nearly all actives have a fitted effect of over 60% in size. Further: potency means the concentration at half of the fitted maximal effect. A digest of the protocol:
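Viability is taken as cellular ATP, read by CellTiter-Glo luminescence after 40 h of compound exposure at 37 C. Cells: human lymphoblastoid line LYMP1-003 at 2500/well; AC50 values derived by Hill-equation fitting of concentration-response data.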

A short description of assay [7]: Cell Viability - LYMP2-003 (AID 965).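 Further: cells exposed to compounds for 24 h before reading; 0% = DMSO only and full effect = 92 µM tetraoctylammonium bromide; nearly all actives have a fitted effect of over 50% in size.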 A digest of the protocol: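 Acute cytotoxicity is scored as a concentration-dependent drop in intracellular ATP, measured by luciferase luminescence in human lymphoblastoid cells treated for 24 hours at 37 C. AC50 values derive from Hill-equation modelling.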
Assay [8] is described as follows: Cell Viability - LYMP2-015 (AID 971). Further: nearly all actives have a fitted effect of over 55% in size. Further: potency means the concentration at half of the fitted maximal effect. A digest of the protocol:
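Cytotoxicity readout: decrease in intracellular ATP (CellTiter-Glo luminescence) in 2500 LYMP2-015 lymphoblastoid cells/well after 24 h compound exposure at 37 C. Concentration-response data fitted with the standard Hill equation to give AC50.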

The nature of assay [9]: Cell Viability - LYMP2-016 (AID 984). Further: nearly all actives have a fitted effect of over 55% in size. Further: potency means the concentration at half of the fitted maximal effect. A digest of the protocol: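 Acute toxicity in a Coriell human lymphoblastoid line is scored as loss of intracellular ATP over 24 h of treatment in complete medium. CellTiter-Glo signal is fitted across concentrations with the Hill equation to give AC50.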
Assay [10] is described as follows: Cell Viability - LYMP2-018 (AID 985). Further: nearly all actives have a fitted effect of over 50% in size. Further: potency means the concentration at half of the fitted maximal effect. The method in brief: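 Viability read as CellTiter-Glo luminescence (cellular ATP) after 24 hr compound exposure at 37 C of 2500 LYMP2-018 lymphoblastoid cells/well, pre-plated 5 hr. Hill-equation modelling gave AC50.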
Assay [11] is described as follows: qHTS assay for cell viability of the p53RE-bla HCT-116 cell line (AID 743292). Further: on the % scale 0 is the no-effect control and ±100 the full control effect; nearly all actives have a fitted effect of over 55% in size. The method in brief: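 CellSensor p53RE-bla HCT-116 cells, 4,000/well, preincubated 5 h at 37 C, then exposed to compounds in DMSO for 16 h at 37 C. Viability read as CellTiter-Glo luminescence (intracellular ATP) after 30 min at room temperature.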
Assay [12] is described as follows: Cell Viability - SH-SY5Y (AID 544).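 Further: cells exposed to compound for 40 hours; nearly all actives have a fitted effect of over 55% in size.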 Further: potency means the concentration at half of the fitted maximal effect. Particulars: SH-SY5Y neuroblastoma cell viability; viability change, negative = cytotoxic: at 92.2 µM (top of the series). The method in brief: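 Cytotoxicity measured via ATP-dependent luciferase luminescence (CellTiter-Glo) following 40 h, 37 °C exposure of 1500 SH-SY5Y cells per well. Concentration-response data were fitted with the standard Hill equation to give AC50.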

Assay [13] can be described thus: Cell Viability - LYMP2-001 (AID 921). Further: nearly all actives have a fitted effect of over 70% in size. Further: potency means the concentration at half of the fitted maximal effect. The method in brief:
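qHTS, 1536-well; lymphoblastoid cells, 24 hr compound, 37 C; ATP by CellTiter-Glo, 30 min RT; luminescence; Hill-fit AC50.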

Assay [14] can be described thus: Cell Viability - LYMP2-005 (AID 967).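 Further: plate controls were DMSO only for no effect and 92 µM tetraoctylammonium bromide control for full effect.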 A digest of the protocol:
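qHTS viability screen in LYMP2-005 cells: 24 h at 37 C with compound, ATP luminescence via CellTiter-Glo, AC50 from Hill curves.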

A short description of assay [15]: Cell Viability - LYMP2-011 (AID 969). Further: nearly all actives have a fitted effect of over 60% in size. Further: potency means the concentration at half of the fitted maximal effect.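 On viability change, negative = cytotoxic: 0% = DMSO only and full inhibition = 92 µM tetraoctylammonium bromide.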 A digest of the protocol:
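Cytotoxicity qHTS with ATP content as read-out: lymphoblastoid cells (2500/well) exposed to compound for 24 h at 37 C, then luciferase luminescence measured. Concentration-response data fitted with the standard Hill equation to give AC50.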

Assay [16] can be described thus: Cell Viability - LYMP2-019 (AID 973). Further: nearly all actives have a fitted effect of over 55% in size. Further: potency means the concentration at half of the fitted maximal effect. The method in brief:
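AC50 values come from Hill-equation fits of luminescent intracellular ATP (CellTiter-Glo, 30 min, room temperature) following 24 h compound exposure at 37 C. Cells: LYMP2-019 lymphoblastoid line, 2500 per well, in complete culture medium.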

Assay [17] can be described thus: Cell Viability - LYMP2-023 (AID 975). Further: nearly all actives have a fitted effect of over 55% in size. Further: potency means the concentration at half of the fitted maximal effect. The method in brief:
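Intracellular ATP, read by CellTiter-Glo luminescence, reports viability after 24 hr compound exposure at 37 C. 2500 lymphoblastoid cells/well (LYMP2-023) seeded 5 hr beforehand; Hill fits give AC50; positive control tetraoctylammonium bromide.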

A short description of assay [18]: Cell Viability - LYMP1-002 - Assay at 16 hr (AID 948).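 Further: 0% = DMSO alone and full effect = 92 µM tetraoctylammonium bromide.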 A digest of the protocol: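 Acute cytotoxicity is scored as a concentration-dependent fall in intracellular ATP in a human lymphoblastoid line (LYMP1-002) after 16 hr compound exposure at 37 C, measured by luciferase luminescence.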
The nature of assay [19]: Cell Viability - LYMP1-003 - Assay at 24 hr (AID 963).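 Further: plate controls were DMSO only for no effect and tetraoctylammonium bromide positive control for full effect.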 A digest of the protocol: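 Concentration-response qHTS: ATP loss measured by CellTiter-Glo luminescence after 24 h compound exposure at 37 C. Cells were LYMP1-003 human lymphoblastoid, 2500 per well. AC50 derived via standard Hill equation modeling.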
Assay [20] can be described thus: Cell Viability - Jurkat (AID 426;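 active means dose-dependent loss of cell ATP signal giving a full or clear fitted curve, ranked by lower potency value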;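 further: potency means the concentration at half of the fitted maximal effect; cells exposed to compound for 40 hours at 37 °C before ATP read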). Particulars: qHTS. The method in brief: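 Cytotoxicity taken as drop in cellular ATP (CellTiter-Glo luminescence, 20 min room temperature) after 40 hr, 37C treatment of 5000 Jurkat Clone E6-1 cells per well; concentration-response fitted with Hill equation for AC50.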
(In general: In qHTS, concentration-response curves come from the screen itself.)

Unmarked numbers belong to inactive results. Records with an inconclusive call do not appear. The source made the active and inactive calls. Unless noted, the call rests on the fitted dose curve; in most records, active means well fitted curve in the direction sought with a large enough effect; inconclusive means small, poorly fitted or top-dose-only effect, or another doubt; inactive means no such curve, though single readings can be large; an effect the other way counts as inactive or inconclusive.

Consider `[Cd+2].[Cl-].[Cl-]`, for which the Potency entry in [1], in assay [4], in assay [7], in [9], in assay [10] and in [11] was “inactive” throughout. Besides, the Potency is 1.26 µM (active) in assay [2], 15.8 µM (active) in assay [6] and 50.1 µM (active) in assay [8]. Besides, the compound was classed as inactive in assay [3]. Moreover, the caspase-3 activation in [5] was 1.43%.

On to `Clc1ccc(C(c2ccc(Cl)cc2)C(Cl)Cl)cc1`, for which the Potency result in [1], in [13], in assay [7], in [14], in assay [15] and in assay [8] was “inactive” throughout. For the same compound, the Potency entry in [16], in [17], in [9] and in assay [10] was “inactive” each time. For the same compound, the Potency in assay [12] was 31.6 µM (active); in assay [4] it was 31.6 µM (active); in assay [6], 79.4 µM (active). The outcome in [3] was inactive. In addition, in [5], the caspase-3 activation was 127% (active).

On to `C(=NC1CCCCC1)=NC1CCCCC1`, for which the Potency entry in assay [1], in [12], in assay [4], in assay [18], in assay [19] and in assay [6] was “inactive” throughout. In addition, the Potency result in assay [7], in [14] and in [11] was “inactive” in each case. Also, in [2], the Potency is 1.26 µM (active). For the same compound, the result in [3] was inactive.

Consider `FC(F)(F)c1ccc(Cl)cc1`, for which the Potency in [20] is above 92 µM. For the same compound, the Potency entry in assay [1], in assay [2], in [12], in [4], in [13] and in assay [18] was “inactive” in each case. Besides, the Potency entry in assay [19], in [6], in assay [7], in assay [14], in [15] and in assay [8] was “inactive” throughout. Also, the Potency result in assay [16], in assay [17], in [9], in assay [10] and in assay [11] was “inactive” in each case. Moreover, in assay [3], the outcome was inactive. For the same compound, the caspase-3 activation in [5] was 3.4%.

`Nc1ccccc1C(=O)OCCc1ccccc1`: the Potency in assay [20] is above 92 µM. Besides, the Potency result in assay [1], in [2], in assay [12], in [4], in assay [13] and in [18] was “inactive” throughout. Also, the Potency entry in assay [19], in assay [6], in assay [7], in assay [14], in assay [15] and in assay [8] was “inactive” throughout. In addition, the Potency entry in assay [16], in [17], in [9], in assay [10] and in assay [11] was “inactive” throughout. Besides, the compound was classed as inactive in assay [3]. Further, the caspase-3 activation in assay [5] was -6.67%.

Take `O=[N+]([O-])c1cc(C(F)(F)F)cc([N+](=O)[O-])c1Cl`: the Potency was 32.8 µM (active) in assay [20]; 25.1 µM (active) in assay [13]; 39.8 µM (active) in assay [15]; 31.6 µM (active) in assay [8]; 31.6 µM (active) in assay [16]; 39.8 µM (active) in assay [17]. The Potency in assay [9] and in assay [10] was 31.6 µM (active) throughout. The Potency result in [1], in assay [4], in assay [18], in assay [19], in assay [6] and in [14] was “inactive” in each case. The Potency result in assay [11] is “inactive”. The caspase-3 activation in [5] was -11.2%.
